Data published in ChEMBL document CHEMBL4513216, “Probing the Open Global Health Chemical Diversity Library for Multistage-Active Starting Points for Next-Generation Antimalarials” (ACS Infect Dis, 2020).
In all, about 65,000 compounds went through this assay and about 2,100 (3.2%) showed an effect of 50% or more. The median lay at about -52%. The list comes from a sample in which strong results are over-represented; it also holds similar structures and randomly drawn compounds.

test system: Plasmodium falciparum; assay: Screen against P. falciparum Asexual Blood Stage (ABS), at 5uM; format: functional, Dd2; settings: tested at 5 uM

SMILES | INHIBITION [%]
c1cnn(CC2CCCCN2Cc2cn3ccsc3n2)c1 (stereo unspecified) | -19.1
CCOCc1nc(-c2ccc(F)cc2Cl)n(C)n1 | -121
O=C(NCc1cc[nH]n1)NCC(O)c1ccc(F)cc1 (stereo unspecified) | 3.65
O=C(NCC1CCOC1)Nc1ccc(Oc2ccc(F)cc2)nc1 (stereo unspecified) | 29.4
CSc1ccc(C(=O)N2CCOCC2c2c(C)n[nH]c2C)o1 (stereo unspecified) | -159
Cc1nn(CC(C)C)c(N(C)C)c1CNCc1ccc2c(c1)OCO2 | 54.6
Cn1ccnc1CN1CCC2(CC1)CN(c1ccccn1)CCO2 | -254
Cc1ccc(-c2cc(C(=O)NCCCc3csc(N)n3)[nH]n2)s1 | 66.5
O=C1CO[C@@H]2CN(S(=O)(=O)c3ccccc3F)C[C@H]2N1 | -30.8
Fc1ccc(OCCNC2CCN(Cc3ccccn3)CC2)c(F)c1 | 69.8
CC(C)(C)CC(=O)N1CCC(c2nn(CCN)c3nccnc23)C1 (stereo unspecified) | -94.3
CCC[C@@H]1CN(Cc2cc3c(cc2OC)OCCO3)C[C@H]1C(=O)O | -28.5
Cc1nc(C)n(CC2CCCN2CCCOc2ccc(C#N)cc2)n1 (stereo unspecified) | -33.2
CC(C)c1cnc(CN(C)C2CCN(CCc3cnn(C)c3)C2)o1 (stereo unspecified) | -112
Cc1n[nH]c(C)c1-c1cc(-c2cccc(O)c2)nc(N)c1C#N | -71.8
CN(C)Cc1cnc(C2CCN(C(=O)c3ccc(F)cc3)C2)[nH]1 (stereo unspecified) | -144
CS(=O)(=O)NCCN(CCCO)C1CCc2ccccc21 (stereo unspecified) | -55.5
COc1ccc(C[C@H]2CN(c3nnc(C)s3)CC[C@@H]2OC)cc1 | -16
CN([C@@H]1CC[C@@H](N2CCCC2)[C@@H]1O)S(=O)(=O)c1ccccc1 | 51.6
N#Cc1cc(Cl)ccc1N1CCN(C(=O)C2CCC2)CC1 | -75.4
O=C(CN1CCCC1Cn1cccn1)NCCC1=CCCCC1 (stereo unspecified) | -61.8
CCc1ccccc1Nc1noc2c1CN(C(=O)CNC(C)=O)CC2 | 45.1
CCn1cnnc1CNC(=O)N1CCN(c2ccccc2OC)CC1 | -69.5

SMILES | INHIBITION [%]
O[C@H]1CC[C@@H](Cc2cc(-c3ccc(F)cc3)on2)O[C@@H]1CNCC1CC1 | 63.5
CC(C)c1nc(C2CCCN2Cc2ccncc2Cl)no1 (stereo unspecified) | -53.3
CCOc1ccnc(N2CCCN(c3nc(CC)ns3)CC2)n1 | -63.7
CN(C)CCN1CCOCC2(CCCN(C(=O)c3ccccn3)C2)C1 (stereo unspecified) | -26.3
CCn1c(CN(C)Cc2csc(C)n2)nc2cc(F)ccc21 | 61
Cc1cc(C(=O)Nc2ccc3oc(=O)n(CCN(C)C)c3c2)c(C)o1 | 8.61
c1ccc(CN2CCC3(COCc4cnc(NCC5CC5)nc43)C2)cc1 (stereo unspecified) | 50.2
COC(=O)CCN1CCCC1c1cccc2c1OCCO2 (stereo unspecified) | -42.1
CCC(CO)N(CC=C(C)C)Cc1ccsc1 (stereo unspecified) | 23.4
Cc1cnn(CC2CCCN2C(=O)c2ccc(OC(C)C)nc2)c1 (stereo unspecified) | -94.7
CCN1CCCC(CN(C)c2nccc(-c3ccc(C)nc3C)n2)C1 (stereo unspecified) | 26.3
Cn1ccnc1CN1CCCN(C(=O)CC(C2CC2)C2CC2)CC1 | -16.7
Cc1nccn1[C@@H]1CC[C@@H](N(C)S(=O)(=O)c2cccc(F)c2)[C@H]1O | -107
CCN1CC(CN(C)Cc2nc(-c3cccc(C)c3)oc2C)CC1=O (stereo unspecified) | -142
Cc1ccc(C(=O)Nc2ccc(S(=O)(=O)/N=C3\CCCN3C)cc2)s1 | -13.1
Fc1ccccc1CNc1ccnc(C2CCNCC2)c1 | 66.5
Cc1noc(C(C)C)c1C(=O)NCC1CCN(c2ccccc2)C1 (stereo unspecified) | 35.6
CCN(Cc1ccccn1)Cc1cc(Cl)ccc1OC | -28.3
Cc1cc(C)c2nc(CN3CC[C@@H](O)C3)cc(O)c2c1 | -6.9
CC1=N[C@@]2(CC[C@@H]3CN(Cc4cccc(Cl)c4)C[C@@H]32)C(=O)N1CC1CC1 | 67.2
Cc1cc(C)n(CC(=O)NC(Cc2ccsc2)c2ccccn2)c(=O)n1 (stereo unspecified) | -151
Cc1ccsc1CN1CCc2c(nc(N3CCCCC3C)[nH]c2=O)C1 (stereo unspecified) | -14.7
Fc1cccc(N2CCCC3(CN(Cc4ccncc4)CCO3)C2)c1 (stereo unspecified) | 38.4

SMILES | INHIBITION [%]
COc1cccc(CCC(=O)N2CCC[C@@H](N)[C@@H]2c2ccccc2F)c1 | 68
CSCCCN1CCN(c2ccc(Cl)cn2)CC1 | 30.7
CNC(=O)[C@H]1CO[C@H]2CCN(Cc3ccc4ccccc4n3)C[C@H]2C1 | -51.5
CCN(C(=O)CN1CCCC1c1ccc(OC)cc1)c1ccccc1 (stereo unspecified) | 18.8
CCn1nnc2c1C(COCCN(C)C)CN(Cc1ccco1)C2 (stereo unspecified) | -67.6
Cn1nc(CN2CCC(c3ccncc3)CC2)c2c(Cl)cccc21 | -14.6
CS(=O)(=O)c1ccc(CN2CCCCC2c2cccc(F)c2)cc1 (stereo unspecified) | -36.8
CN(C)[C@H]1CCN(c2ccnc(C(=O)NCc3ccco3)c2)C1 | -95.2
Cc1csc2c(N3CCC(NCCCc4cnn(C)c4)CC3)ncnc12 | -10.6
CS(=O)(=O)NC[C@]12COC[C@H]1CN(C(=O)C1CC(F)(F)C1)C2 | -80.1
CC(C)(C(=O)NCC1CCN(Cc2ncc[nH]2)C1)c1ccccc1 (stereo unspecified) | -15.4
CN1CCN(S(=O)(=O)c2cccc(F)c2)c2cnccc21 | 13.2
CCS(=O)(=O)NCc1nc(C)cc(N2CCCCC2)n1 | -38.7
CN(Cc1ccccc1)CC1CC2(CO1)CN(Cc1nccs1)C2 (stereo unspecified) | 6.81
FC1(F)CCN(c2ccccc2)CC12CCN(c1ncccn1)C2 (stereo unspecified) | -145
CC(C)(C)CN(CCC#N)C(=O)c1cccc(CC#N)c1 | -98
Cc1ccc(OCC(O)CN2CCc3c(ncn3C3CC3)C2)cc1 (stereo unspecified) | -28.3
CC(NC(=O)CSCC(N)=O)c1ccc(Oc2ccccc2)cc1 (stereo unspecified) | -25.1
CCN(CC)CCn1cnc(-c2ccccc2)c1-c1ncc[nH]1 | -46.8
Cn1cc([C@@H]2CN(S(=O)(=O)c3cccnc3)C[C@H]2N)c2ccncc21 | -21.6
Cc1ccc(CN2CCC3(CC2)C(c2ccccc2)CC(=O)N3C)o1 (stereo unspecified) | 17.1
O=C(CC1CCCC1)N1C[C@@H]2CCN(c3cccnc3)C[C@@H]2C1 | -58.1
Cc1cc(C)n(C2CN(Cc3ccccn3)C2)n1 | -90.2

SMILES | INHIBITION [%]
O=C1N(Cc2cccc(F)c2F)CCCC1(O)CNCc1ccccc1 (stereo unspecified) | 61.9
COc1ccc(-n2cccn2)c(CN2CCC3(CCNCC3)C2)c1 | 31.9
CCn1cc(CNCC(c2ccc(C)s2)N2CCOCC2)cn1 (stereo unspecified) | 65.7
O=C1CC(c2ccncc2)C2(CCN(C(=O)c3cccs3)CC2)N1 (stereo unspecified) | -50.7
CNC(=O)[C@H]1C[C@H]2CN(C(=O)NC(C)C)C[C@@H]1O2 | -50
CN1CCCC[C@@H]2[C@H]1[C@@H](c1ccccc1)CCN2S(=O)(=O)N1CCCC1 | 52
CC(C)(CNC(=O)CCCOc1cccc(F)c1)C(N)=O | 44.9
COCCN1CCC2(CC1)CC(NC(=O)COC)c1ccccc1O2 (stereo unspecified) | -38.3
Cc1ccc(-c2nc(CSCCC(=O)NC(N)=O)co2)c(C)c1 | -115
CCn1cnnc1CNC(=O)c1cc(Cl)ccc1F | -20.1
COc1cc(NCc2ncc[nH]2)ccc1Br | -173
CC(Cc1ccco1)NC(=O)Nc1ccc(N(C)C)nc1 (stereo unspecified) | -297
Cc1ccc(S(=O)(=O)N2Cc3c(CN(C)C)nn(C)c3C2)cc1 | 42.8
CCC1CN(Cc2c(O)ccc3oc4c(c23)CCCC4)CCO1 (stereo unspecified) | 60
COCCn1cnc2ccc(NC(=O)C3CC3)cc2c1=O | -76
Cc1ccc(CN(Cc2cccnc2)C2CC(C)(C)NC(C)(C)C2)s1 | 69.6
CN(CC1CCCCO1)c1nc(-c2cccnc2)nc2c1CCNC2 (stereo unspecified) | -14.1
Clc1ccc(CN2CCc3c(ncn3C3CC3)C2)c2ncccc12 | 30.3
O=C(c1nn[nH]c1Nc1ccc(Cl)cc1)N1CCCCCC1 | 23.3
Fc1cccc(-n2ccc(CN3CCCC3Cn3cccn3)n2)c1 (stereo unspecified) | 4.96
CCOc1cc(Cl)c(CN2CCC3(CCCNC3=O)C2)cc1OC (stereo unspecified) | -15.1
CC(NC(=O)NCCCc1n[nH]c(N)c1C#N)c1cccc(Cl)c1 (stereo unspecified) | 0.414
O=C(CCN1CCCC1)N1CC[C@@H](c2ccc3ccccc3c2)[C@H](O)C1 | 65.1

SMILES | INHIBITION [%]
Cc1ncc(CN2CCC(CNS(=O)(=O)C3CC3)C2)cn1 (stereo unspecified) | -131
COc1cccc(CCC(=O)N2CCCC(c3nncn3C)C2)c1 (stereo unspecified) | -9.28
N#Cc1ccc(CNC2CCN(CCc3ccncc3)CC2)cc1 | 56.7
COC(=O)C(c1cc(F)ccc1F)N(C)C(=O)c1cnc(C)cn1 (stereo unspecified) | -85.1
COc1ccc(CNCc2ccnc(N3CCCCC3)c2)cc1OC | -9.72
Cc1nc(C)c(C)c(N2CCC(NCCOc3ccccc3)CC2)n1 | 63.1
c1ccc2sc(N3CCC4(CCCN4Cc4ncc[nH]4)CC3)nc2c1 | 20.4
O=C(CCSC1CCc2ccccc2NC1=O)NCCCO (stereo unspecified) | -7.35
CC(C)(NCc1cccc(C#N)c1)c1ccc2c(c1)OCO2 | 51.5
COc1c(F)cc(-c2cn(CCn3c(C)cc(C)nc3=O)nn2)cc1Cl | 59.7
NCCn1nc(C2CCN(Cc3ccc(Cl)c(Cl)c3)C2)c2nccnc21 (stereo unspecified) | 63.5
CN(C)C(=O)c1cnc2n1CCN(Cc1ccc3c(c1)OCO3)C2 | 24.3
COCCN1CCCC1c1cccc2c1OCCO2 (stereo unspecified) | -0.537
Cc1[nH]c2ccc(C#N)cc2c1CCNc1ncnc2c1CCNCC2 | -19.3
CCCC(=O)N(CCCN1CCOCC1)c1nc2c(Cl)cccc2s1 | -1.93
COc1ccc(CCN2CCCC(CN(C)Cc3ccc(C)o3)C2)cc1 (stereo unspecified) | -45.9
CCn1ccnc1CN1CCN(CC(=O)NC(=O)NC2CC2)CC1 | -97.3
COc1ccc(C2=CCN(C(=O)CN(CC(N)=O)C(C)C)CC2)cc1 | -68.8
COc1cccc(Cl)c1-c1cc(CN)ccc1F | 65.3
